Only some compounds are listed: those with a hit (about 12% of all), similar ones and a draw of the others.
Gal4-VP16 FLuc = Gal4-VP16 reporter inhibition counter-screen. Drosophila S2 Gal4-VP16 UAS-luciferase, luminescence, 20 h. Potency, µM (series often up to 53.6 µM), for the others: at the top dose activity, negative = inhibition, usual class: inhibitors. hit rate 3.5% among 310,000. AID 2546;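 note: Gal4-VP16 expression switched on by copper sulfate through the metallothionein promoter; nearly all actives have a fitted effect of over 50% in size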
RORg inh = ROR gamma (mouse) transcription inhibition; hit rate 5.4% among 310,000; Potency, µM (series often up to 53.6 µM), without a hit: at the highest dose activity change, negative = inhibition, hits mostly inhibitors; P51450; Drosophila S2 Gal4-RORgamma UAS-luciferase reporter, 20 h; note: nearly all actives have a fitted effect of over 60% in size
Target sequence (P51450 whole entry, looked up, the tested form may be a part): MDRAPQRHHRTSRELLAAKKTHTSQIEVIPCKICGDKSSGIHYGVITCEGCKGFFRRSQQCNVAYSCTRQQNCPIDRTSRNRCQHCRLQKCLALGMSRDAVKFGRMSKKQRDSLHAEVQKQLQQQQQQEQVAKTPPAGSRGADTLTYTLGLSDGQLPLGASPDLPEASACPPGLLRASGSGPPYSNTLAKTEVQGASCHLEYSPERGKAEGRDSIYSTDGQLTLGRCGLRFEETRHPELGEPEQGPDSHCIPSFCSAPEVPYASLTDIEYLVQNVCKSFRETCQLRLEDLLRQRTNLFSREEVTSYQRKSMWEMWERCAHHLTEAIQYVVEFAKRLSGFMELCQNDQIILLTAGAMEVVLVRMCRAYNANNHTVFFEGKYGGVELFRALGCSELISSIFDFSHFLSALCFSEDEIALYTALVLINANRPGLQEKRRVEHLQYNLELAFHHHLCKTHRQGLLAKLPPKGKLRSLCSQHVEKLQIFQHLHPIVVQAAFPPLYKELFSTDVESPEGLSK
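Luciferase reporter read in Schneider cells carrying Gal4-RORγ (mouse) and UAS-Photinus luciferase; cells given compound 1 h before 700 uM copper sulfate induction, then incubated 20 h at ambient temperature.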
Sfp inh = blocks B. subtilis Sfp PPTase activity; Q9F4F7; Biochemical Sfp PPTase activity, qHTS; Potency, µM, for the others: largest response in the series, negative = inhibition, actives largely listed as inhibitors; hit rate 3.5% among 310,000; AID 1490;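 note: the enzyme is Sfp with the accession as filed and its product quenches rhodamine fluorescence; 0% = enzyme reaction without inhibitor and -100% = no enzyme wells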
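Reaction rates are the 30-min fluorescence difference (ex 525, em 598 nm) in wells containing 15 nM Sfp, 5 uM rhodamine-CoA and 12.5 uM BHQ-2-YbbR at pH 7.6 with 10 mM MgCl2.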
ALDH1A1 inh = ALDH1A1 (human) enzyme inhibition. P00352. Purified ALDH1A1, NADH fluorescence, propionaldehyde substrate. Potency, µM (doses to about 75.3 µM), for the others: top-dose activity, negative = inhibition, actives largely listed as inhibitors. hit rate 7.3% among 220,000. AID 1030; active = well fitted inhibition curve with a large enough effect, not every such curve was filed as active; inconclusive = small, poorly fitted or top-dose-only effect, or another doubt; inactive = no such curve, though single readings can be large or run the other way;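 note: plate controls were no enzyme wells and a reference inhibitor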
PLK1 PBD inh = inhibitors of human PLK1 polo-box domain binding | P53350 | Plk1 PBD binding of FITC phosphopeptide, fluorescence polarization | Potency, µM, for the others: max response, negative = inhibition, hits mostly inhibitors | hit rate 2.8% among 360,000; note: series mostly up to about 57 µM; nearly all actives have a fitted effect of over 65% in size
The depositor's hits bear a star; [ ] = remark or other dose. Unless noted, calls come from the whole dose curve; as a rule, active = well fitted curve in the direction sought with a large enough effect; inconclusive = small, poorly fitted or top-dose-only effect, or another doubt; inactive = no such curve, though single readings can be large; an effect the other way counts as inactive or inconclusive. Unless noted, % is set by controls: 0 for no effect and ±100 for the full control effect; potency is the fitted concentration of half-maximal effect.

For C=CC1=C2C=C(C3CC3)N(CCCOC(C)C)C=C2C(=O)C(C)(OC(=O)c2ccco2)C1=O (stereo unspecified) the results were Sfp inh -26% and ALDH1A1 inh 13%[13.5 µM].
Screening CSc1ccc(OC2CCCCC2NS(=O)(=O)c2ccc(Cl)cc2)cc1 (stereo unspecified) returned Gal4-VP16 FLuc -17%, RORg inh inconclusive, Sfp inh 15%, ALDH1A1 inh 0.45µM* and PLK1 PBD inh -7%.
Screening Cc1cc(/C=C2\C(=N)N3C(SCc4ccccc4)=NSC3=NC2=O)c(C)n1Cc1ccccc1 returned Gal4-VP16 FLuc 0%, RORg inh 10%, Sfp inh -6%, ALDH1A1 inh -2% and PLK1 PBD inh -25%.
`CCOC(=O)C1(C)CCCN1C(=O)c1sccc1C` (stereo unspecified) gave PLK1 PBD inh -10%.
Screening O=C(O)c1oc(C(=O)O)c(C(=O)O)c1C(=O)O returned ALDH1A1 inh 9%[13.5 µM].
Screening COc1cc(/C=C/C(=O)c2ccc(O)cc2)ccc1OCC#N returned Gal4-VP16 FLuc inconclusive, RORg inh inconclusive, Sfp inh -20%, ALDH1A1 inh inconclusive and PLK1 PBD inh -11%.
`CCN(CC)c1ccc(-c2sc(Nc3ccccc3)n[n+]2-c2ccc(F)cc2)cc1` gave Gal4-VP16 FLuc 17%, RORg inh 10µM*, Sfp inh 56µM* and PLK1 PBD inh 32%.
`CCCc1ccc(Oc2cn[nH]c2-c2ccc(O)cc2O)cc1` gave Gal4-VP16 FLuc -27%, RORg inh 16µM*, Sfp inh 8%, ALDH1A1 inh 15% and PLK1 PBD inh -9%.
For CCOC(=O)Cc1ccc(Nc2nc(NCCOC)nc3ccsc23)cc1 the results were PLK1 PBD inh 2%.
Cc1ccc(SCC(c2ccccc2)N2CCN(CCc3ccccc3)CCC2=O)cc1 (stereo unspecified) was read as Gal4-VP16 FLuc -6%, RORg inh inconclusive and Sfp inh -5%.
Screening COc1ccc(NC(=O)CN2C(=O)/C(=C3\SC(=S)N(CCC(=O)O)C3=O)c3ccccc32)cc1 returned Gal4-VP16 FLuc -3%, RORg inh 20%, Sfp inh 12% and PLK1 PBD inh 11µM*.
`O=c1[nH]cnc2c1sc1nc(-c3ccccc3)c3c(c12)CCCC3` gave Gal4-VP16 FLuc inconclusive, RORg inh 19%, Sfp inh -6%, ALDH1A1 inh -4% and PLK1 PBD inh 0%.
For Cc1ccc(OCC(=O)NNC(=S)NC(=O)C2CC2)c(C)c1 the results were Gal4-VP16 FLuc -22%, RORg inh 8.9µM* and Sfp inh 11%.
Screening COc1ccc(O[C@H]2C=C[C@@H](c3ccccc3)O[C@H]2CO/N=C\C[C@@H]2C=C[C@H](OC(C)=O)[C@H](COC(C)=O)O2)cc1 returned Gal4-VP16 FLuc 3%[10 µM], RORg inh 0%[10 µM], Sfp inh 12% and ALDH1A1 inh inconclusive.
c1ccc2[nH]c(NCCCN3CCOCC3)nc2c1 was read as Gal4-VP16 FLuc -2%, RORg inh -9%, Sfp inh 7%, ALDH1A1 inh 0% and PLK1 PBD inh 1%.
For CC(C)CC(=O)NC(=S)Nc1cc(C(F)(F)F)ccc1N1CCOCC1 the results were Gal4-VP16 FLuc 7.1µM*, RORg inh 7.9µM*, Sfp inh 18%, ALDH1A1 inh -6% and PLK1 PBD inh -12%.
For CC(C)(C)c1ccc(-c2cn(-c3ccc(Br)cc3)c3[n+]2CCCS3)cc1 the results were Gal4-VP16 FLuc 7.9µM*, RORg inh 7.1µM*, Sfp inh -11%, ALDH1A1 inh inconclusive and PLK1 PBD inh 10%.
Screening CC1(C(=O)Nc2cccc(Oc3ccccc3)c2)Cc2c(-c3ccc4c(c3)OCO4)ccnc2O1 (stereo unspecified) returned PLK1 PBD inh 0%.
`CC(=O)c1cccc(NCC(=O)c2ccc(C)c([N+](=O)[O-])c2)c1` gave Gal4-VP16 FLuc -9%, RORg inh 31%, Sfp inh 18µM* and PLK1 PBD inh inconclusive.
For C[C@H]1O[C@@H](O[C@H]2[C@@H](O)C[C@H](O[C@H]3[C@@H](O)C[C@H](O[C@H]4CC[C@@]5(C)[C@H](CC[C@@H]6[C@@H]5C[C@@H](O)[C@]5(C)[C@@H](C7=CC(=O)OC7)CC[C@]65O)C4)O[C@@H]3C)O[C@@H]2C)C[C@H](O)[C@@H]1O the results were Gal4-VP16 FLuc -8%, RORg inh 1.6µM*, Sfp inh 19%, ALDH1A1 inh -1% and PLK1 PBD inh 6%.
Screening O=C1CC(N2CCN(Cc3ccccc3)CC2)C(=O)N1c1ccc2c(c1)OCCO2 (stereo unspecified) returned Gal4-VP16 FLuc -6%, RORg inh 22%, Sfp inh -1%, ALDH1A1 inh 7.1µM* and PLK1 PBD inh 0%.
Screening CC1CCCC(NC(=O)CCC(=O)N2CCOc3ccccc32)C1C (stereo unspecified) returned Gal4-VP16 FLuc -2%, RORg inh -1%, Sfp inh 6% and PLK1 PBD inh 15µM*.
Screening O=C(CCNC(=O)c1ccco1)Nc1ccc(OC(F)F)c(Cl)c1 returned Gal4-VP16 FLuc -15%, RORg inh 11%, Sfp inh 13% and PLK1 PBD inh -7%.
Screening COc1ccc(C2C(C(C)=O)=C(C)N=c3s/c(=C\c4ccco4)c(=O)n32)c(OC)c1 (stereo unspecified) returned Gal4-VP16 FLuc 1%, RORg inh -26%, Sfp inh 50µM*, ALDH1A1 inh -11% and PLK1 PBD inh -4%.
`CN(C)/C=C/C(=O)c1ccc(Br)cc1` gave Gal4-VP16 FLuc -1%[10 µM], RORg inh 21%, Sfp inh 3%, ALDH1A1 inh -15% and PLK1 PBD inh -17%.
For CCc1nnc(NC(=O)CN2CCN(c3nc(-c4ccccc4)cs3)CC2)s1 the results were Gal4-VP16 FLuc inconclusive, RORg inh 11µM*, Sfp inh 2%, ALDH1A1 inh -3% and PLK1 PBD inh -11%.
`CN(C)c1ccc(C2N(c3ccc(Cl)cc3)C(=O)C3CCCN32)cc1` (stereo unspecified) gave Gal4-VP16 FLuc 1%, RORg inh 7%, Sfp inh 2%, ALDH1A1 inh 0.79µM* and PLK1 PBD inh inconclusive.
`Cc1ccccc1NC(=O)CSc1nc2cc3c(cc2cc1C)CCC3` gave Gal4-VP16 FLuc -2%, RORg inh -13%, Sfp inh -17%, ALDH1A1 inh 1% and PLK1 PBD inh -8%.
Screening Cc1cc(C)cc(N(C(=O)c2ccccn2)C(C(=O)NC2CCCCC2)c2cccs2)c1 (stereo unspecified) returned Gal4-VP16 FLuc 1%, RORg inh -23%, Sfp inh 8%, ALDH1A1 inh 6% and PLK1 PBD inh -9%.
`CCc1nc2ccc(C(=O)N(CC)CCN(C)C)cn2c1N(CC)C(=O)NCCc1ccccc1` gave PLK1 PBD inh -16%.
For O=C(OCC(=O)N1CCN(c2ccccc2)CC1)c1ccc2ccccc2n1 the results were Gal4-VP16 FLuc -2%, RORg inh -10%, Sfp inh 9%, ALDH1A1 inh 8.9µM* and PLK1 PBD inh -4%.
For O=C(CNC(=S)NC(=O)C1CCCCC1)c1ccccc1 the results were Gal4-VP16 FLuc inconclusive, RORg inh 7.9µM*, Sfp inh 1%, ALDH1A1 inh 2% and PLK1 PBD inh -9%.
O=C(O)c1ccccc1C(=O)N1CCN(c2cccc(Cl)c2)CC1 was read as Gal4-VP16 FLuc 5%, RORg inh -30%, Sfp inh -13%, ALDH1A1 inh inconclusive and PLK1 PBD inh -11%.
CCCCCCc1ccc(C(=O)CCN(C)C)cc1 was read as Gal4-VP16 FLuc -4% and Sfp inh inconclusive.

Screening data from PubChem BioAssay.
